Bioassay records: PubChem BioAssay, several laboratories
MEKK2wt PB1 HTS: modulators of MEK5 binding to wildtype MEKK2, primary screen, biochemical, multiplex bead flow cytometry, Alexa488-MEK5; binding response (% of control), % at 10 µM; Alexa488-MEK5 binding to MEKK2 WT; actives lie on both sides; 290,000 tested, 1.1% active; Mitogen-activated protein kinase kinase kinase 2 (Homo sapiens), Q9Y2U5; in the data active = binding response below about 67% or above about 130%
MEKK3 PB1 HTS: modulators of MEKK3-MEK5 PB1 binding, primary screen, biochemical, wildtype MEKK3, multiplex bead flow cytometry, Alexa488-MEK5; Mitogen-activated protein kinase kinase kinase 3 (Homo sapiens), Q99759; 290,000 tested, 1.4% active; bead-based flow cytometry, Alexa488-MEK5 binding to MEKK3; actives lie on both sides; 0 = blocked by unlabeled MEK5, 100 = vehicle; binding response (% of control), % at 10 µM;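 active = binding response more than 3 SD above or below the average of its plate-row segment, actives on both sides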;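 note: Alexa488 bead fluorescence after subtracting the streptavidin-only scavenger bead signal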
Target sequence (Q99759 whole entry, looked up): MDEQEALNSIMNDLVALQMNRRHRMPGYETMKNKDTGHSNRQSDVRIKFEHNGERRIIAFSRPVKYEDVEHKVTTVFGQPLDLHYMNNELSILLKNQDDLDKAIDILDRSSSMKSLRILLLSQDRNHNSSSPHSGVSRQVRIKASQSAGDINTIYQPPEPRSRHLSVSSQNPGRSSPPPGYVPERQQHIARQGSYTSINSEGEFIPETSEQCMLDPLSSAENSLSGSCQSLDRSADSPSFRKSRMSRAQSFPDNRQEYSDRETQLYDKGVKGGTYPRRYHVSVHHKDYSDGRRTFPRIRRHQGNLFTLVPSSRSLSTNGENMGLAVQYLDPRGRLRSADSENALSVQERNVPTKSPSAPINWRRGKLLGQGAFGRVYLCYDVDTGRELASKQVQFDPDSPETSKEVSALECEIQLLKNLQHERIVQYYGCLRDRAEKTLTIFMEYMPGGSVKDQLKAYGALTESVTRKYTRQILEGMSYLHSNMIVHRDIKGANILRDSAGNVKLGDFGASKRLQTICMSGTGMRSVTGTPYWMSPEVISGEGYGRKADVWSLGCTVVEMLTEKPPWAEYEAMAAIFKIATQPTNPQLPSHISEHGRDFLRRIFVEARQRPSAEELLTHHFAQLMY
ANO1 block: TMEM16A chloride channel inhibitors, primary screen, cell-based, HTS | Anoctamin-1 (Mus musculus), Q8BHY3 | HEK293 TMEM16A/YFP iodide influx fluorescence, ionomycin | normalized B-score (activity score, 25-100; higher = stronger inhibition) at 10 µM | 310,000 tested, 1.2% active | AID 588511, 2011;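 active = ratio plate-corrected score three or more library SD toward inhibition, starting fluorescence score within five deviations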;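 note: score derived from kinetic fluorescence span divided by baseline fluorescence per well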
NTR1 agonist: agonists of human NTR1, primary screen, imaging, U2OS cells, beta-arrestin-GFP, high content | Neurotensin receptor type 1 (Homo sapiens), P30989 | AID 493036, 2011 | 330,000 tested, 0.17% active | activation, % at 20 µM | NTR1-U2OS beta-arrestin-GFP spot imaging, agonist mode;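 active = activation at or above 40% of the spot to cytoplasm intensity ratio, with at least 20 cells analyzed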
ANO1 activ: TMEM16A chloride channel activators or potentiators, primary screen, cell-based, HTS; AID 623877, 2012; B-score at 10 µM; Anoctamin-1 (Mus musculus), Q8BHY3; HEK293 TMEM16A/YFP-H148Q/I152L, iodide quench fluorescence; active compounds read low; 340,000 tested, 0.3% active;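 active = fluorescence-ratio B-score plate-corrected deviation score at least 3 library SD below zero, with starting fluorescence score within 5 deviations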;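 note: channel opened by trigger with iodide after compound preincubation; score built on the fluorescence ratio of max minus min over baseline; more negative score means more quench and so TMEM16A activation or potentiation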
MEKK2 mut-MEK5: MEK5 binding signal on mutant MEKK2 PB1, primary screen, biochemical, multiplex bead flow cytometry, Alexa488-MEK5; percent response, % at 10 µM; Alexa488-MEK5 binding to MEKK2 mutant; 290,000 tested, 0.35% active; in the data active = percent response above about 24%, passing the limit was not always enough
MEKK2wt confirm: modulators of MEK5 binding to wildtype MEKK2, confirmation, biochemical, single concentration, multiplex bead flow cytometry; shares compounds with MEKK3 PB1 HTS; Alexa488-MEK5 binding to MEKK2 WT; actives lie on both sides; binding response (% of control), % at 10 µM; 5,900 tested, 2.4% active; in the data active = binding response below about 16% or above about 210%; inactive = in between
MEKK2mut confirm: mutant MEKK2 PB1-MEK5 binding signal retest – biochemical, single concentration, multiplex bead flow cytometry, confirmation; Alexa488-MEK5 binding to MEKK2 mutant; shares compounds with MEKK3 PB1 HTS; percent response, % at 10 µM; 5,900 tested, 2% active; in the data active = percent response mostly above about 71%, no sharp cut-off; inactive = mostly below about 38%;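 note: higher means compound restores mutant binding toward wildtype level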
MEKK3 confirm: MEKK3 wild-type PB1 binding to MEK5, inhibitors, confirmation, biochemical, bead multiplex flow cytometry, single concentration, wildtype; binding response (% of control), % at 10 µM; 5,900 tested, 1.8% active; Alexa488-MEK5 binding to MEKK3; active compounds read low; shares compounds with MEKK3 PB1 HTS;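 active = binding response below 72% of control, or above a set upper limit, though filed actives all read lower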;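 note: lower values mean stronger disruption of MEK5 binding to MEKK3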
A number is an active result; n = inactive; x = no result given; + = active, no number; [ ] = remark or other dose. This is a sample that favours compounds with a hit; in the whole collection about 3.4% have one here.

SMILES	MEKK2wt PB1 HTS	MEKK3 PB1 HTS	ANO1 block	NTR1 agonist	ANO1 activ	MEKK2 mut-MEK5	MEKK2wt confirm	MEKK2mut confirm	MEKK3 confirm
CC(C)c1ccc(OCCCN2CCCC2)cc1	n	n	n	n	n	26	n	n	n
CCCCCCc1cc2cc(-c3nnc(-c4ccccc4O)o3)c(=O)oc2cc1O	71[inhibitor]	n	n	n	n	n	n	n	n
COc1ccc(-c2cnnc(N/N=C/c3ccc(O)cc3)n2)cc1	n	128	n	n	n	n	n	n	n
OC(COCC1COc2ccccc2O1)CN1CCN(c2ccccn2)CC1 (stereo unspecified)	n	n	n	n	n	24.0	n	n	n
O=C(C[n+]1cc(Br)cc2ccccc21)c1ccccc1	66[inhibitor]	n	n	n	n	n	n	n	70
COc1cc(/C=C(/NC(=O)c2ccccc2)C(=O)N2CCN(C)CC2)c([N+](=O)[O-])cc1OC	n	130	n	n	n	n	n	n	n
Fc1ccccc1-c1csc(=Nc2cccnc2)n1CCCn1ccnc1	n	137	n	n	n	n	n	n	n
Cc1nn(C(C)C(=O)NCc2ccccc2)c(C)c1[N+](=O)[O-] (stereo unspecified)	n	n	n	n	n	n	x	x	x
COc1cc(CNCCc2c[nH]c3ccccc23)ccc1OCc1ccccc1F	244.0	n	n	n	n	60.0	n	73.0	n
O=C(NC(=S)NC1CCCCC1)c1ccc(F)cc1	n	n	n	n	n	n	x	x	x
CCCCCCOC(=O)C(C#N)c1nc2ccccc2nc1N1CCOCC1 (stereo unspecified)	n	n	n	n	n	n	x	x	x
COc1ccccc1C1CN=NC12CCCc1ccccc1C2=O (stereo unspecified)	33[inhibitor]	24[inhibitor]	n	n	n	n	n	n	n
CCN(CC)CCN(C(=O)c1ccc(C(=O)c2ccccc2)cc1)c1nc2c(OC)cccc2s1	178	n	n	n	n	42	n	n	n
COc1cc(/C=C/c2noc(-c3ccccc3O)n2)ccc1OC(C)=O	n	129	n	n	n	n	n	n	n
CCC(=O)c1ccc(-c2ccccc2)cc1	n	n	n	n	n	n	x	x	x
O=C(O)c1cc(-c2ccc(/C=N/N3C(=O)C4C5C=CC(C6CC56)C4C3=O)o2)ccc1Cl (stereo unspecified)	n	n	n	n	n	n	x	x	x
CC(=O)c1ccc(NC(=S)Nc2ccc(Br)c(Cl)c2)cc1	n	n	n	n	n	n	x	x	x
COc1cc(S(=O)(=O)n2nc(C)cc2C)c(OC)cc1Cl	-2.0[inhibitor]	2.0[inhibitor]	n	n	n	n	n	n	n
Cc1oc(-c2ccc(Cl)cc2)nc1CN1CCC(C(=O)NCc2cccs2)CC1	n	n	n	n	n	n	x	x	x
COC(=O)CCC(=O)OC1(C)C(=O)C2=CN(CCc3c[nH]c4ccccc34)C(c3ccc(OC)cc3)=CC2=C(Br)C1=O (stereo unspecified)	n	n	n	n	n	n	x	x	x
Cc1nn(CC(=O)O)c(C)c1[N+](=O)[O-]	n	n	n	n	n	n	x	x	x
CC(C)OCC(O)CN1CCN(CCN2C(=O)c3cccc4cccc(c34)C2=O)CC1 (stereo unspecified)	n	n	n	n	n	n	x	x	x
Cc1cc(C(=O)COC(=O)Cc2n[nH]c(=O)c3ccccc23)c(C)n1-c1ccc2c(c1)OCO2	n	139	n	n	n	n	n	n	n
COc1ccc(N(C(=O)CNC(=O)c2cccs2)C(C(=O)NCC2CCCO2)c2ccccc2)cc1 (stereo unspecified)	6.0[inhibitor]	5.0[inhibitor]	n	n	n	n	n	n	n
CCN(CC)S(=O)(=O)c1ccc(OC)c(NC(=O)c2cc3c(=O)n4ccccc4nc3s2)c1	n	130	n	n	n	n	n	n	n
SMILES	MEKK2wt PB1 HTS	MEKK3 PB1 HTS	ANO1 block	NTR1 agonist	ANO1 activ	MEKK2 mut-MEK5	MEKK2wt confirm	MEKK2mut confirm	MEKK3 confirm
CCCC(=O)Nc1nnc(S(=O)(=O)N(CC)c2ccccc2)s1	n	n	n	n	n	n	x	x	x
CCCOc1nc2c(c(=O)n(C)c(=O)n2C)n1C	n	n	n	n	n	n	x	x	x
CCCCN(CC)C(=O)Cc1ccccc1OC	n	n	n	n	n	n	x	x	x
COc1ccc([N+](=O)[O-])cc1NC(=O)CSc1ccc2ccccc2c1	n	148	n	n	n	n	n	n	n
O=C(Cn1nc(C(=O)O)c2ccccc2c1=O)Nc1cccc(Br)c1	n	n	n	n	n	n	x	x	x
Cc1onc(-c2ccccc2)c1C(=O)Nc1sc2c(c1C(N)=O)CCC2	2.0[inhibitor]	2.0[inhibitor]	n	n	n	n	n	n	n
CC(C)n1cc(CN2CCC(C(=O)Nc3cccc(-c4cccc(Cl)c4)c3)CC2)cn1	183	n	n	n	n	34	n	73	n
COCC(C)n1c(C)cc(C(=O)COC(=O)/C=C/c2cccc(F)c2)c1C (stereo unspecified)	n	n	n	n	n	n	x	x	x
CN(C)c1ccc(O)c2c1CC1CC3C(N(C)C)C(=O)C(C(N)=O)=C(O)[C@@]3(O)C(=O)C1=C2O (stereo partly specified)	n	n	n	n	n	n	x	x	x
CCCCCOC(=O)Cn1c(=O)oc2ccccc21	n	n	n	n	n	n	x	x	x
O=c1c(Cl)c(N2CCN(c3ccc(F)cc3)CC2)cnn1C12CC3CC(CC(C3)C1)C2	n	148.0	n	n	n	n	n	n	n
COc1cc(NC(=O)CN(c2ccc(C)cc2)S(=O)(=O)c2c(C)noc2C)cc(OC)c1	n	n	n	n	n	n	x	x	x
Cn1c(=O)c2cc(S(=O)(=O)NC(Cc3ccccc3)C(=O)NCC3CCCO3)ccc2n(C)c1=O (stereo unspecified)	n	138	n	n	n	n	n	n	n
